Measured values as given in PubChem BioAssay (NCI).
Values joined by “and” are separate entries in the source; they are usually repeats but may differ in a detail not shown here. Equal entries are not always repeated. Compounds without any hit were thinned out: in the full panel of roughly 79,000, 15% have a hit. Cut-off read from the data, not from the text of the source: active = growth inhibition above about 70%; inactive = the rest. Where a SMILES comes first, the peptide text is derived from it. The star is where a group is joined. Cbz = O=C(OCc1ccccc1)*; NHNH2 = NN*

What was measured:
[1] = NCI Yeast Anticancer Drug Screen. Data for the rad50 strain (AID 155);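 note: 0% = growth of vehicle-only cultures of the same strain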; settings: S. cerevisiae rad50 strain growth inhibition, hits give high values; at 50.0 µM unless noted
Method in brief: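 Inhibition values express reduced yeast growth in compound-treated cultures relative to vehicle-treated controls.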

[2] = NCI Yeast Anticancer Drug Screen. Data for the mec2-1 strain (AID 157); settings: S. cerevisiae mec2-1 strain, hits give high values; at 50.0 µM unless noted
Method in brief: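 Compounds were applied to mec2-1 yeast cells. Their growth was then compared with that of vehicle-treated cultures to give growth inhibition.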

[3] = NCI Yeast Anticancer Drug Screen. Data for the sgs1 mgt1 strain (AID 161);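 note: 0% = growth of cultures given vehicle only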; settings: S. cerevisiae sgs1 mgt1 strain, hits give high values; at 50.0 µM unless noted
Method in brief: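 This yeast growth screen uses a strain with defined DNA-repair lesions; compound-treated growth is compared with vehicle-treated growth.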

[4] = NCI Yeast Anticancer Drug Screen. Data for the cln2 rad14 strain (AID 165);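 note: 0% = growth equal to vehicle treated cultures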; settings: S. cerevisiae cln2 rad14 strain, hits give high values; at 50.0 µM unless noted
Method in brief: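 Strain: cln2 rad14 yeast, altered in cell cycle control and DNA damage repair. Read-out: growth inhibition vs vehicle.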

[5] = NCI Yeast Anticancer Drug Screen. Data for the bub3 strain (AID 167); settings: S. cerevisiae bub3 mutant strain, hits give high values; at 50.0 µM unless noted
Method in brief: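 Steps: expose the mutant yeast strain to compound; grow alongside vehicle-treated cultures; measure growth; express inhibition against the vehicle cultures.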

[6] = NCI Yeast Anticancer Drug Screen. Data for the mlh1 rad18 strain (AID 175); settings: S. cerevisiae mlh1 rad18 strain growth inhibition, hits give high values; at 50.0 µM unless noted
Method in brief: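 A repair-deficient yeast strain is exposed to test compound, and growth is scored relative to vehicle-treated controls.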

Measured: growth inhibition

COc1ccc(NC(=O)/C(=N\NC(=O)C[n+]2ccccc2)c2c(O)c3ccc(O)cc3oc2=O)c([N+](=O)[O-])c1
inactive: [1] 26.6% | [2] 47.2% | [3] 29.4% | [4] 7.55% | [5] 39.5% | [6] 39.1%

c1ccc(NN(Cc2cnccn2)c2ccccc2)cc1
inactive: [1] 9.75% | [2] -2.65% | [3] -24.9% | [4] -29.9% | [5] -56.5% | [6] -12%

Cc1cccc(-c2cc3ccccc3c(Cl)n2)n1
inactive: [1] -4% | [2] -23.1% | [3] 10.8% | [4] -0.6% | [5] 7.6% | [6] 7.7%

O=S1(=O)CCC12CC1c3ccccc3C2c2ccccc21 (stereo not drawn)
inactive: [1] -6.1% | [2] -6.05% | [3] -11.6% | [4] -2.85% | [5] -11.1% | [6] -6.85%

Cc1nc2c(=O)[nH]c(=O)[nH]c2s1
inactive: [1] -12.6% | [2] 5.05% | [3] -4.2% | [4] -12% | [5] -7.5% | [6] -8.6%

Clc1ccccc1NN(Cc1ccncc1)c1ccccc1Cl
inactive: [1] 55.6% | [2] 23.1% | [3] 23.7% | [4] 26.9% | [5] 34.1% | [6] 53.1%

CC(O)CNC1=CC(=O)C(=O)c2ccccc21 (stereo not drawn)
inactive: [1] -13.3% | [2] -26.1% | [3] 4.8% | [4] 4.3% | [5] 20.4% | [6] -20.6%

O=C1OC(=O)C2=C1CCc1ccc3ccccc3c12
inactive: [1] -29.8% | [2] -22.1% | [3] 5.9% | [4] -29.6% | [5] 5.75% | [6] -5.2%

C=C=C(C)[Si](C)(C)C
inactive: [1] -14.8% | [2] 3.85% | [3] -29.9% | [4] -3.25% | [5] -51.5% | [6] -45.9%

CC(C)(C)C1CCC2c3c([nH]c4ccccc34)C3C(=O)N(c4cc(Br)cc(Br)c4)C(=O)C3C2C1 (stereo not drawn)
inactive: [1] 14.3% | [2] 9.15% | [3] 7.75% | [4] 18.9% | [5] 21.8% | [6] -46.5%

CN1C(=O)CCC1c1nc2ccccc2[nH]1 (stereo not drawn)
inactive: [1] 0.15% | [2] 9.95% | [3] -3.05% | [4] -17.9% | [5] 6.45% | [6] 20.4%

C=C1C(=O)O[C@@H]2C[C@@H](C)[C@@H]3C=CC(=O)[C@@]3(C)[C@@H](OC(=O)CCCC(=O)O[C@H]3[C@@H]4C(=C)C(=O)O[C@@H]4C[C@@H](C)[C@@H]4C=CC(=O)[C@]43C)[C@H]12
inactive: [1] 50.1% | [2] 49% | [3] 57.6% | [4] 31.1% | [5] 58% | [6] 34.9%

O=S(=O)(Cc1nc2ccccc2[nH]1)Cc1nc2ccccc2[nH]1
inactive: [1] -3.4% | [2] 4.25% | [3] 14.8% | [4] -7.25% | [5] 4.95% | [6] 9.3%

Oc1cc(O)c2cc(O)c(-c3ccc(O)c(O)c3)[o+]c2c1
inactive: [1] 11.4% | [2] 2.2% | [3] 23.4% | [4] 4.1% | [5] 31.1% | [6] 28.1%

CCOC(=O)CCC(NC(=O)OCc1ccccc1)C(=O)NC(CCC(=O)OCC)C(=O)NN (stereo not drawn) (Cbz-Glu(OEt)-Glu(OEt)-NHNH2; configuration not given here)
inactive: [1] 2.65% | [2] 7.75% | [3] 2.5% | [4] 11.8% | [5] 23.2% | [6] 27.3%

COc1ccc2oc3c(OC)c(OC)c(OC)cc3c(=O)c2c1
inactive: [1] -11.3% | [2] -21.6% | [3] -4.95% | [4] 6% | [5] 12.6% | [6] -15.8%

CCC1CC2CC(c3cc4c(cc3OC)N(C)C3C(O)(C(=O)OC)C(OC(C)=O)C5(CC)C=CCN6CCC43C65)c3[nH]c4ccccc4c3CCN(C1)C2 (stereo not drawn)
inactive: [1] 17.9% | [2] 14.3% | [3] 28.9% | [4] 2% | [5] 8.65% | [6] 43.4%

O=C1NC(N/N=C\C(O)C(O)C(O)CO)=N/C1=C/c1ccccc1 (stereo not drawn)
inactive: [1] 16.4% and 33.9% | [2] 18.7% and 29.6% | [3] 3.75% and 32.5% | [4] 16.8% and 16.1% | [5] 12.2% and 32.3% | [6] -9.35% and -5.7%

CC(C)CC(=O)/C=C\c1ccco1
inactive: [1] -15.2% | [2] -33.5% | [3] 1.05% | [4] 1.3% | [5] -10.5% | [6] -7.45%

O=C(c1ccc(Cl)cc1)c1ccc(OCCCOc2ccc(C(=O)c3ccc(Cl)cc3)cc2Cl)c(Cl)c1
inactive: [1] 9.55% | [2] -7.95% | [3] -2.35% | [4] -46.9% | [5] -20.3% | [6] 2.15%

CC(=O)Cc1cc(-c2cc(CC(C)=O)nc(N)n2)nc(N)n1
inactive: [1] 1.85% | [2] 13.3% | [3] 12.7% | [4] 15.2% | [5] 1% | [6] 20.4%

ClCCOCCOc1ccc(C2CCCCC2)cc1
inactive: [1] 12.9% and -1.65% | [2] 11.9% and -0.75% | [3] 56% and -3.65% | [4] 24.1% and -10.8% | [5] 28.2% and 31.4% | [6] 13.8% and 9.05%

CN=c1ss/c(=N\C(=S)N(C)C)n1C1CCCCC1
inactive: [1] -9.6% | [2] -0.55% | [3] 14% | [4] 13.1% | [5] 0% | [6] 21.2%

CC(=O)OC1OC(COC(c2ccccc2)(c2ccccc2)c2ccccc2)C(OC(C)=O)C(OC(C)=O)C1OC(C)=O (stereo not drawn)
inactive: [1] 12.8% | [2] -8.6% | [3] -6.15% | [4] 6.4% | [5] 1.7% | [6] 24.6%

COc1ccc(NC(=O)Nc2ccc(F)cc2)c(OC)c1
inactive: [1] 16.1% | [2] 4.9% | [3] 10.9% | [4] 13.9% | [5] 24.2% | [6] 7.45%

Nc1cncnc1N
inactive: [1] 35.7% | [2] 7.25% | [3] 31.9% | [4] 16.2% | [5] -18.6% | [6] 26.5%

CCCCCCCCCC(=O)Oc1cccc2c1CC(C[Se]c1ccccc1)C(=O)O2 (stereo not drawn)
inactive: [1] 2.1% | [2] -0.3% | [3] -0.85% | [4] -3.05% | [5] -2.05% | [6] 5.7%

CC1=C(C(=O)Nc2cc(=O)n(C)c(=O)n2C)C(c2ccco2)C(C(=O)Nc2cc(=O)n(C)c(=O)n2C)=C(C)N1
inactive: [1] -0.5% | [2] 17.9% | [3] -10.9% | [4] 13.3% | [5] -4.6% | [6] -0.4%

CC12CC(=O)OC1(C)C1CCC2C1 (stereo not drawn)
inactive: [1] 9.25% | [2] 10.3% | [3] -5.25% | [4] -10.7% | [5] -10.2% | [6] 9.05%

Cc1cc(C(=O)O)cc(C)c1N(C)C=O
inactive: [1] -0.8% | [2] 6.25% | [3] 3.15% | [4] 2.35% | [5] -1.05% | [6] 4.45%

O=[N+]([O-])c1ccc(C[n+]2ccccc2)cc1
inactive: [1] -1.25% and 31.9% | [2] 13.2% and -3.9% | [3] -4.2% and -1.45% | [4] -15.8% and 16.4% | [5] -6.95% and -2.65% | [6] -18.2% and 13.7%

C=CCOC(=O)CCCC1=NC2=CC=CC3=NC(C)=NC(=N1)N23
inactive: [1] -1.1% | [2] 2.35% | [3] 1.45% | [4] 12.2% | [5] -17.3% | [6] 1.2%

Cc1ccc([N+](=O)[O-])cc1NC(=O)N(Cc1ccccc1)Cc1ccccc1
inactive: [1] 8.7% | [2] 1.5% | [3] 10.8% | [4] 9.4% | [5] 17.3% | [6] -0.05%

Nn1nnc2ccccc21
inactive: [1] 26.8% | [2] 24.8% | [3] 16.3% | [4] 33% | [5] 7.1% | [6] 32.1%

CC(=O)c1cccc(NC(=O)CCCCCCCCC(=O)Nc2cccc(C(C)=O)c2)c1
inactive: [1] -5.7% | [2] -0.7% | [3] -1.55% | [4] -49.5% | [5] -1.2% | [6] 2.95%

O=c1c2ccccc2c(=O)n2n1-c1cccc(c1)CSSCc1cccc-2c1
inactive: [1] -16.9% | [2] 2.7% | [3] -10.6% | [4] -3.45% | [5] 0.2% | [6] -12.8%

O=[N+]([O-])c1nccn1CC1OC(n2ccnc2[N+](=O)[O-])C(O)C(O)C1O (stereo not drawn)
inactive: [1] 0.3% | [2] 2.6% | [3] -2.95% | [4] 5.9% | [5] 25.3% | [6] 6.25%

C=CSS/C(=C/N(C=O)Cc1cnc(C)nc1N)CCO
inactive: [1] -10.6% | [2] -33.5% | [3] -18.9% | [4] 1.85% | [5] -17.1% | [6] -10%
